Test results: PubChem BioAssay (NCI)
Compounds without any hit were thinned out: in the full panel of roughly 83,000, 20% have a hit.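 96-well plates, one dose, 48 hours. Percent growth reported; active if below 10.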 A number with no mark means an inactive call. The source made the active and inactive calls.

Legend:
Test in all cases: NCI-60 one-dose screen, 48 h (100 = growth as untreated, 0 = no growth, -100 = all killed)
Conditions in all cases: 10 µM unless noted
NCI-H23 lung = test system: NCI-H23 lung
NCI-H226 lung = test system: NCI-H226 lung
NCI-H322M lung = test system: NCI-H322M lung
HOP-62 NSCLC = test system: HOP-62 NSCLC
NCI-H460 lung = test system: NCI-H460 lung
NCI-H522 lung = test system: NCI-H522 lung
A549/ATCC NSCLC = test system: A549/ATCC NSCLC
786-0 renal = test system: 786-0 renal
COLO 205 colon = test system: COLO 205 colon
DU-145 prostate = test system: DU-145 prostate
K-562 leukemia = test system: K-562 leukemia
MALME-3M melanoma = test system: MALME-3M melanoma
MDA-MB-231 breast = test system: MDA-MB-231 breast
RXF 393 renal = test system: RXF 393 renal
SF-268 CNS = test system: SF-268 CNS
SF-295 CNS = test system: SF-295 CNS
SF-539 CNS = test system: SF-539 CNS
UACC-257 melanoma = test system: UACC-257 melanoma
M14 melanoma = test system: M14 melanoma

Structure (SMILES)	growth (NCI-H23 lung)	growth (NCI-H226 lung) [%]	growth (NCI-H322M lung)	growth (HOP-62 NSCLC)	growth (NCI-H460 lung)	growth (NCI-H522 lung)	growth (A549/ATCC NSCLC)	growth (786-0 renal)	growth (COLO 205 colon)	growth (DU-145 prostate) [%]	growth (K-562 leukemia)	growth (MALME-3M melanoma)	growth (MDA-MB-231 breast)	growth (RXF 393 renal)	growth (SF-268 CNS) [%]	growth (SF-295 CNS)	growth (SF-539 CNS) [%]	growth (UACC-257 melanoma)	growth (M14 melanoma)
Cc1ccc(-c2csc(NC(=O)N3CCN(c4cc5c(cc4F)c(=O)c(C(=O)O)cn5C4CC4)CC3)n2)cc1	4.84% (active)	14.5	9.12% (active)	12.6%	19.6%	-5.07% (active)	11.1%	28.9%	11.9%	16.3	17.1%	-3.8% (active)	17.5%	26.6%	24.3	4.88% (active)	26.7	-4.73% (active)	20%
O=C(N/N=C/c1ccc([N+](=O)[O-])cc1)c1ccc2nc(-c3ccc(Cl)cc3)[nH]c2c1	16.2%	54.8	70.1%	44.8%	5.44% (active)	33%	34.5%	49%	2.28% (active)	42	9.68% (active)	7.79% (active)	76.9%	31.6%	48.5	21.7%	41.7	25.1%	25.9%
O=C(CSc1nc2ccc([N+](=O)[O-])cc2[nH]1)Nc1ccc(Br)cc1	44.1%	47.9	86.7%	50.9%	47.7%	20.9%	44.5%	48.3%	41.2%	62.2	26.9%	40.9%	67.7%	85.5%	65.5	56.5%	70.5	37.7%	50.1%
Cn1cc(-c2ccc3cc(-c4ccc(CC(=O)Nc5cc(C(C)(C)C)on5)cc4)cnc3c2)cn1	46.1%	43	16.5%	44.4%	-3.39% (active)	17.2%	16.5%	-92.6% (active)	35.3%	22.1	5.03% (active)	-15.8% (active)	11.4%	-0.246% (active)	15.7	29.7%	20.4	5.83% (active)	0.0609% (active)
CCOC(=O)c1c(NC(=O)c2ccc(C(C)(C)C)cc2)sc2cc(O)ccc12	89.8%	87.9	87.1%	95.8%	98.1%	96.1%	91.9%	-92% (active)	110%	97.7	43.4%	98.7%	110%	115%	102	105%	90.9	97.3%	86.6%
O=C(Nc1ccccc1)c1sc(-c2ccccc2)cc1O	83.3%	94.9	96.9%	112%	92.5%	85.3%	111%	101%	113%	106	82.6%	84.8%	105%	105%	98.1	95.3%	90.8	128%	96.2%
Cc1ccc(C)c(-n2c(-c3ccc(Br)cc3)csc2=NC(=O)c2ccccc2F)c1	54.7%	82.5	92.8%	95.8%	40.3%	168%	71.4%	71.1%	92.9%	102	23.9%	73.9%	84.1%	81.8%	99.6	73%	89	57%	81.3%
O=C(N/N=C/c1ccc(Cl)cc1Cl)c1ccc2nc(-c3ccc(Cl)cc3)[nH]c2c1	-0.367% (active)	99.3	27.7%	8.05% (active)	-33.6% (active)	63.2%	-26.7% (active)	-42.1% (active)	-23.9% (active)	30.5	8.67% (active)	-58.7% (active)	9.48% (active)	18.9%	38	-49.3% (active)	37.1	31.7%	19.7%
